Inconclusive results are not listed. Calls of active or inactive are those of the source. Calls come from the whole dose curve; as a rule, active = well fitted curve in the direction sought with a large enough effect in the repeat runs; inconclusive = weak or mixed curves; inactive = no such curve, though single readings can be large; an effect the other way counts as inactive or inconclusive.
Experiments:
[1] = qHTS RealTime-Glo MT Cell Viability Assay in HEK293 cells - 0 hour (AID 1224880); note: top concentration of the series differs between compounds; nearly all actives have a fitted effect of over 45% in size
How it was run: (§1)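 HEK293 + NanoLuc + prosubstrate, 600 cells/well; 5 h, 37 C/5% CO2; compound 23 nL in DMSO by pintool; 37 C; luminescence read at 0, 8, 16, 24, 32 and 40 h time points.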

[2] = A CellTox Green Cytotoxicity Assay to monitor cytotoxicity in HEK293 cells - 32 hour (AID 1224881); note: nearly all actives have a fitted effect of over 40% in size
How it was run: (§2)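 Tox21 screen in HEK293: membrane-impermeant cyanine dye fluoresces on binding dead-cell DNA; compound pinned 5 h post-seeding, plates held at 37 C, signal read repeatedly through 40 h.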

[3] = A CellTox Green Cytotoxicity Assay to monitor cytotoxicity in HepG2 cells - 0 hour (AID 1224882); note: nearly all actives have a fitted effect of over 35% in size
How it was run: (§3)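 Measurements at 0, 8, 16, 24, 32 and 40 h of treatment captured CellTox Green fluorescence in HepG2 cells that had been co-plated with reagent and preincubated 5 h at 37 C/5% CO2.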

[4] = A CellTox Green Cytotoxicity Assay to monitor cytotoxicity in HepG2 cells - 32 hour (AID 1224883); note: nearly all actives have a fitted effect of over 50% in size
How it was run: as §3

[5] = A CellTox Green Cytotoxicity Assay to monitor cytotoxicity in HEK293 cells - 8 hour (AID 1224884); note: nearly all actives have a fitted effect of over 35% in size
How it was run: as §2

[6] = qHTS RealTime-Glo MT Cell Viability Assay in HepG2 cells - 16 hour (AID 1224885); note: nearly all actives have a fitted effect of over 50% in size
How it was run: (§4)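 qHTS, HepG2, 600 cells/well, RealTime-Glo (NanoLuc + prosubstrate) added with cells; 5 h preincubation; DMSO compound addition; 37 C; luminescence at 0/8/16/24/32/40 h.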

[7] = qHTS RealTime-Glo MT Cell Viability Assay in HEK293 cells - 24 hour (AID 1224886); note: nearly all actives have a fitted effect of over 50% in size; note: potency is the fitted concentration of half-maximal effect; for activity change, negative = cytotoxicity: top concentration of the series differs between compounds
How it was run: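 Assay medium contained NanoLuc luciferase plus cell-permeant prosubstrate, added with HEK293 cells at 600 cells/well. After 5 h at 37 C/5% CO2 compounds were added; plates stayed at 37 C for 40 h with serial luminescence reads.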

[8] = qHTS RealTime-Glo MT Cell Viability Assay in HEK293 cells - 8 hour (AID 1224887); note: nearly all actives have a fitted effect of over 50% in size; note: potency is the fitted concentration of half-maximal effect; for activity change, negative = cytotoxicity: top concentration of the series differs between compounds
How it was run: as §1

[9] = A CellTox Green Cytotoxicity Assay to monitor cytotoxicity in HEK293 cells - 16 hour (AID 1224888); note: nearly all actives have a fitted effect of over 35% in size
How it was run: as §2

[10] = qHTS RealTime-Glo MT Cell Viability Assay in HepG2 cells - 0 hour (AID 1224889); note: nearly all actives have a fitted effect of over 50% in size
How it was run: as §4
% is set by controls: 0 for no effect and ±100 for the full control effect.

C(=C(c1ccccc1)c1ccccc1)c1ccccc1
inactive: outcome [1] | Potency [2] | Potency [3] | Potency [4] | Potency [5] | outcome [6] | Potency [7] | Potency [8] | Potency [9]

COc1ccc(N=[N+]([O-])c2ccc(OC)cc2)cc1
inactive: outcome [1] | Potency [2] | Potency [3] | Potency [4] | Potency [5] | outcome [6] | Potency [7] | Potency [8] | Potency [9]

NS(=O)(=O)c1cc(C2(O)NC(=O)c3ccccc32)ccc1Cl (configuration not stated)
inactive: outcome [1] | Potency [2] | Potency [3] | Potency [4] | Potency [5] | outcome [6] | Potency [7] | Potency [8] | Potency [9]

Nc1cc(N)cc(C(=O)O)c1
inactive: outcome [1] | Potency [2] | Potency [3] | Potency [4] | Potency [5] | outcome [6] | Potency [7] | Potency [8] | Potency [9]

CCC(C)OC(=O)N1CCCCC1CCO (configuration not stated)
inactive: outcome [1] | Potency [2] | Potency [3] | Potency [4] | Potency [5] | outcome [6] | Potency [7] | Potency [8] | Potency [9]

NCCNC(=O)c1ccc(Cl)cn1
inactive: outcome [1] | Potency [2] | Potency [3] | Potency [4] | Potency [5] | outcome [6] | Potency [7] | Potency [8] | Potency [9] | Potency [10]

Cc1cc(C)cc(OCC2CNC(=O)O2)c1 (configuration not stated)
inactive: outcome [1] | Potency [2] | Potency [3] | Potency [4] | Potency [5] | outcome [6] | Potency [7] | Potency [8] | Potency [9] | Potency [10]

CC(=O)N[C@@H](CCC(N)=O)C(=O)O
inactive: outcome [1] | Potency [2] | Potency [3] | Potency [4] | Potency [5] | outcome [6] | Potency [7] | Potency [8] | Potency [9]

Oc1ccc2c(c1)OC[C@@H](N1CCC(O)(c3ccc(F)cc3)CC1)[C@H]2O
inactive: outcome [1] | Potency [2] | Potency [3] | Potency [4] | Potency [5] | outcome [6] | Potency [7] | Potency [8] | Potency [9]

CSc1nc(NC2CC2)nc(NC(C)(C)C)n1
active: Potency [7] 21.9 µM | Potency [8] 19.5 µM
inactive: outcome [1] | Potency [2] | Potency [3] | Potency [4] | Potency [5] | outcome [6] | Potency [9]

CN(C)C(=O)Nc1ccccc1
inactive: outcome [1] | Potency [2] | Potency [3] | Potency [4] | Potency [5] | outcome [6] | Potency [7] | Potency [8] | Potency [9] | Potency [10]

N#CCN(CC#N)CCN(CC#N)CC#N
inactive: outcome [1] | Potency [2] | Potency [3] | Potency [4] | Potency [5] | outcome [6] | Potency [7] | Potency [8] | Potency [9]

C=CCOCC(O)CS(=O)(=O)O (configuration not stated)
inactive: outcome [1] | Potency [2] | Potency [3] | Potency [4] | Potency [5] | outcome [6] | Potency [7] | Potency [8] | Potency [9]

FC(F)(F)C(F)(F)C(F)(F)C(F)(F)C(F)(F)C(F)(F)C(F)(F)C(F)(F)C(F)(F)C(F)(F)F
inactive: activity change, negative = cytotoxicity [1] -21.9% [at 6.97 µM] | cytotoxicity increase [2] -14.9% [at 6.97 µM] | cytotoxicity [3] 4.39% [at 6.97 µM] | cytotoxicity increase [4] 1.61% [at 6.97 µM] | cytotoxicity increase [5] 4.13% [at 6.97 µM] | activity change, negative = cytotoxic [6] 3.86% [at 6.97 µM] | activity change, negative = cytotoxicity [7] -12.9% [at 6.97 µM] | activity change, negative = cytotoxicity [8] -20.1% [at 6.97 µM] | activity change [9] -9% [at 6.97 µM, hits give high values] | activity change, negative = cytotoxicity [10] 12.4% [at 6.97 µM]

CC(=O)CCc1ccc(O)cc1
inactive: outcome [1] | Potency [2] | Potency [3] | Potency [4] | Potency [5] | outcome [6] | Potency [7] | Potency [8] | Potency [9]

CCCC(=O)O[C@]1(C(=O)CCl)[C@@H](C)C[C@H]2[C@@H]3CCC4=CC(=O)C=C[C@]4(C)[C@@]3(F)C(=O)C[C@@]21C
inactive: outcome [1] | Potency [2] | Potency [3] | Potency [4] | Potency [5] | outcome [6] | Potency [7] | Potency [8] | Potency [9] | Potency [10]

c1ccc2cnncc2c1
inactive: outcome [1] | Potency [2] | Potency [3] | Potency [4] | Potency [5] | outcome [6] | Potency [7] | Potency [8] | Potency [9]

C=C(C)C(=O)OCCC(C)OC(=O)C(=C)C (configuration not stated)
inactive: outcome [1] | Potency [2] | Potency [3] | Potency [4] | Potency [5] | outcome [6] | Potency [7] | Potency [8] | Potency [9] | Potency [10]

CCN(CC)C(=O)c1ccc(O)c(OC)c1
inactive: outcome [1] | Potency [2] | Potency [3] | Potency [4] | Potency [5] | outcome [6] | Potency [7] | Potency [8] | Potency [9]

CNc1ncnc2nc[nH]c12
inactive: outcome [1] | Potency [2] | Potency [3] | Potency [4] | Potency [5] | outcome [6] | Potency [7] | Potency [8] | Potency [9] | Potency [10]

OCCCCCCO
inactive: outcome [1] | Potency [2] | Potency [3] | Potency [4] | Potency [5] | outcome [6] | Potency [7] | Potency [8] | Potency [9]

CC(C)(C)OC(=O)N1C[C@@H](F)C[C@H]1C(=O)O
inactive: outcome [1] | Potency [2] | Potency [3] | Potency [4] | Potency [5] | outcome [6] | Potency [7] | Potency [8] | Potency [9]

Nc1[nH]c(=O)ncc1F
inactive: outcome [1] | Potency [2] | Potency [3] | Potency [4] | Potency [5] | outcome [6] | Potency [7] | Potency [8] | Potency [9]

CC(C)COC(=O)c1ccccc1O
inactive: outcome [1] | Potency [2] | Potency [3] | Potency [4] | Potency [5] | outcome [6] | Potency [7] | Potency [8] | Potency [9]

N#CCc1ccccc1[N+](=O)[O-]
inactive: outcome [1] | Potency [2] | Potency [3] | Potency [4] | Potency [5] | outcome [6] | Potency [7] | Potency [8] | Potency [9]

— PubChem BioAssay (Tox21)
